This passage reports AC50 and outcome results from PubChem BioAssay (EPA / NIEHS).

Records with an inconclusive call do not appear. The source made the active and inactive calls. How the source made its calls, unless noted: active means hit-call score of the fitted dose curve at least 0.9, where 1 is the maximum; inconclusive means response in the unintended direction; inactive means score below 0.9.

One assay concerns DIO1 (gene 1733). Briefly: CCTE_GLTED_hDIO1: CCTE's human Deiodinase 1 (DIO1) Inhibition Assay, Great Lakes Toxicology and Ecology Division (GLTED) Lab (AID 2283987).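 Further: isolated human DIO1 enzyme in a cell-free setup rather than cells; enzyme activity read as free iodide liberated from substrate via Sandell-Kolthoff colorimetry.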 The method in brief:
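Chemicals are tested on human DIO1 without cells for 3 h. Uninhibited enzyme frees iodide, which speeds cerium(IV) reduction by arsenic and is read by spectrophotometry.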

Assay [1] can be described thus: CCTE_Simmons_MITO_basal_resp_rate: CCTE's HepG2 Seahorse XF Respirometric Screening Assay at Basal Respiratory State, Simmons Lab (AID 2284001; active means hit-call score of the fitted dose curve at least 0.9, where 1 is the maximum; inactive means score below 0.9). The settings on record: actives raise or lower the signal. Summed up:
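HepG2 cells were given test chemicals at 7 concentrations, 125 nM to 100 uM final, and oxygen consumption rate was read every 6 min (3 min mix, 3 min measure) over 72 min. Basal-phase OCR was fitted bidirectionally against DMSO.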

Assay [2] deals with Nucleoli Translocation, AR (gene 367) (UniProt P10275). The experiment in a line: UPITT_HCI_U2OS_AR_TIF2_Nucleoli_Antagonist: University of Pittsburgh U2OS Androgen Receptor-Transcriptional Intermediary Factor 2 (AR-TIF2) Antagonism High Content Imaging Assay for Nucleoli Translocation (AID 2283997). The method in brief: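 U2OS cells expressing RFP-tagged human AR and GFP-tagged TIF2 were imaged by high-content fluorescence microscopy for red AR signal in the nucleolar region. Compounds were screened at 20 uM final (0.2% DMSO), with activity fitted relative to DHT as baseline.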
Chain of Nucleoli Translocation, AR (gene 367) (P10275 whole entry, looked up, the tested form may be a part): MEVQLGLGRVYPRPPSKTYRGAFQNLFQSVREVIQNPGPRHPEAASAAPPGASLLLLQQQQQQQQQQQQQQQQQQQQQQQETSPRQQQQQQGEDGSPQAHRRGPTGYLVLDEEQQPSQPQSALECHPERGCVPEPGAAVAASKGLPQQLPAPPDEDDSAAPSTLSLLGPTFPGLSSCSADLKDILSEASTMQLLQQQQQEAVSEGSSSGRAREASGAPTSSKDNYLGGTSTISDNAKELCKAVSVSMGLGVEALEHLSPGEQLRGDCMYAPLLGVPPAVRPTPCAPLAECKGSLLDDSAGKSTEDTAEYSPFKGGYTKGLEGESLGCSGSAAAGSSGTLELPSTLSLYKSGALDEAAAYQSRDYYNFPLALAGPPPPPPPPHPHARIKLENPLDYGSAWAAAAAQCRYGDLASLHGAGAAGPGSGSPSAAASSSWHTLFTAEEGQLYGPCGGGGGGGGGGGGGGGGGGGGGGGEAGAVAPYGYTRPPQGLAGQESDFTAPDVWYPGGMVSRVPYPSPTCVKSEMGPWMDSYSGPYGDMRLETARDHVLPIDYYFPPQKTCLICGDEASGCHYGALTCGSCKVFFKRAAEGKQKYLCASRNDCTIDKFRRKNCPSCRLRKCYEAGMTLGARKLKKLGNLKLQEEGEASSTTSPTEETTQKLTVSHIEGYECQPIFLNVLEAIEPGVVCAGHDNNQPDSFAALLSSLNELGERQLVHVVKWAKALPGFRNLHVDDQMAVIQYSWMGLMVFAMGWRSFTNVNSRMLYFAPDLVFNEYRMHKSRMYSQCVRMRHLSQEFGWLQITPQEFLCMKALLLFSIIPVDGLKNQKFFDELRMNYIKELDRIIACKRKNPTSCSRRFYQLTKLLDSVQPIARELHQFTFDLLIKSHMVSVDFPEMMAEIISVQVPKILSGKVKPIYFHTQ

The target of assay [3] is Ratio of Nucleoli Translocation and Cytoplasm, AR (gene 367) (UniProt P10275). Briefly: UPITT_HCI_U2OS_AR_TIF2_Nucleoli_Cytoplasm_Ratio_Agonist: University of Pittsburgh U2OS Androgen Receptor-Transcriptional Intermediary Factor 2 (AR-TIF2) Agonism High Content Imaging Assay for Ratio of Nucleoli Translocation and Cytoplasm (AID 2284000).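 Further: hits raise the red nucleolar to cytoplasm ratio above vehicle.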 Summed up:
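U2OS cells expressing RFP-tagged human AR and GFP-tagged TIF2 were imaged by high-content fluorescence microscopy. The endpoint is the ratio of nucleolar to cytoplasmic red fluorescence, fitted for gain of signal relative to DMSO. Concentration-response spanned 0.195 to 50 uM final (0.5% DMSO).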

Assay [4] concerns the target Retinoic acid receptor RXR-alpha (Homo sapiens) (UniProt P19793). The experiment in a line: TOX21_TR_RXR_BLA_Antagonist_Followup_ratio: Tox21 Thyroid Hormone Receptor beta Retinoid X Receptor alpha (RXRa) Antagonism Beta-lactamase (BLA) Follow-Up Assay, Ratio (AID 2283972). The method in brief: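 Compounds were tested in triplicate at 11 concentrations on RXRa-bla HEK293T cells for 16 h. Substrate cleavage ratio, normalized to DMSO, gave the endpoint.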

The nature of assay [5]: TOX21_TR_RXR_BLA_Antagonist_Followup_viability: Viability Assessment in the Tox21 Thyroid Hormone Receptor beta Retinoid X Receptor alpha (RXRa) Antagonism Beta-lactamase (BLA) Follow-Up Assay (AID 2283979). The method in brief: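 RXRa-UAS-bla HEK293T cells seeded 2,500/well in phenol red-free DMEM with 2% charcoal-stripped FBS, attached 5 h, then exposed to compounds at 11 concentrations in triplicate for 16 h at 37C/5% CO2. Viability read by CellTiter-Glo ATP luminescence; bidirectional fit versus DMSO.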

Assay [6] concerns the target Nucleoli Translocation, AR (gene 367) (UniProt P10275). The experiment in a line: UPITT_HCI_U2OS_AR_TIF2_Nucleoli_Agonist: University of Pittsburgh U2OS Androgen Receptor-Transcriptional Intermediary Factor 2 (AR-TIF2) Agonism High Content Imaging Assay for Nucleoli Translocation (AID 2283998). Summed up: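 High-content images quantify nucleolar accumulation of RFP-fused AR in cells also expressing GFP-TIF2; the endpoint is fitted as signal gain versus DMSO controls across final concentrations of 0.195 to 50 uM.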

For assay [7], the target named is Ratio of Nucleoli Translocation and Cytoplasm, AR (gene 367) (UniProt P10275). The experiment in a line: UPITT_HCI_U2OS_AR_TIF2_Nucleoli_Cytoplasm_Ratio_Antagonist: University of Pittsburgh U2OS Androgen Receptor-Transcriptional Intermediary Factor 2 (AR-TIF2) Antagonism High Content Imaging Assay for Ratio of Nucleoli Translocation and Cytoplasm (AID 2283999).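 Further: antagonists lower the DHT-driven ratio of nucleolar to cytoplasmic red signal.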 Summed up: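 U2OS cells expressing RFP-tagged human AR and GFP-tagged TIF2; compounds tested at 20 uM final (0.2% DMSO) in primary screen, 0.195–50 uM (0.5% DMSO) for concentration response. Readout: nucleolar-to-cytoplasmic red fluorescence ratio by high-content imaging, fitted relative to DHT.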
Chain of Ratio of Nucleoli Translocation and Cytoplasm, AR (gene 367) (P10275 whole entry, looked up): as the sequence (P10275 whole entry, looked up, the tested form may be a part) above

Assay [8] can be described thus: CCTE_Harrill_HTTr_Viability_DMEM_6hr: (Pilot) CCTE's 6-hour Cell Viability Assessment for the High-Throughput Transcriptomics (HTTr) Platform, in MCF-7 cells cultured in DMEM + 10% fetal bovine serum, Harrill Lab (AID 2283973; active means hit-call score of the fitted dose curve at least 0.9, where 1 is the maximum; inactive means score below 0.9). The method in brief:
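MCF-7 cells in DMEM + 10% FBS, eight-point dilution series, 6 h exposure. Membrane integrity by propidium iodide exclusion with high-content imaging; bidirectional fit versus DMSO.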

The nature of assay [9]: CCTE_Harrill_HTTr_Viability_DMEM_12hr: (Pilot) CCTE's 12-hour Cell Viability Assessment for the High-Throughput Transcriptomics (HTTr) Platform, in MCF-7 cells cultured in DMEM + 10% fetal bovine serum, Harrill Lab (AID 2283974; active means hit-call score of the fitted dose curve at least 0.9, where 1 is the maximum; inactive means score below 0.9). The method in brief:
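MCF-7 cells in DMEM + 10% FBS exposed 12 h to an eight-point dilution series; membrane integrity scored by propidium iodide exclusion with high-content imaging, bidirectional fitting versus DMSO.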

A short description of assay [10]: CCTE_Harrill_HTTr_Viability_DMEM_24hr: (Pilot) CCTE's 24-hour Cell Viability Assessment for the High-Throughput Transcriptomics (HTTr) Platform, in MCF-7 cells cultured in DMEM + 10% fetal bovine serum, Harrill Lab (AID 2283975; active means hit-call score of the fitted dose curve at least 0.9, where 1 is the maximum; inactive means score below 0.9). Summed up:
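MCF-7 cells in DMEM with 10% FBS exposed for 24 hours to an eight-point dilution series. Membrane integrity by propidium iodide exclusion with high content imaging; bidirectional fit against DMSO.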

Assay [11] in a line: CCTE_Harrill_HTTr_Viability_PRF_DMEM_6hr: (Pilot) CCTE's 6-hour Cell Viability Assessment for the High-Throughput Transcriptomics (HTTr) Platform, in MCF-7 cells cultured phenol red-free DMEM + 10% charcoal-stripped fetal bovine serum, Harrill Lab (AID 2283976; active means hit-call score of the fitted dose curve at least 0.9, where 1 is the maximum; inactive means score below 0.9). Summed up:
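MCF-7 cells in phenol red-free DMEM with 10% charcoal-stripped FBS exposed 6 hours to an eight-point dilution series. Propidium iodide exclusion imaged; curves fitted bidirectionally against DMSO.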

Assay [12] can be described thus: CCTE_Harrill_HTTr_Viability_PRF_DMEM_12hr: (Pilot) CCTE's 12-hour Cell Viability Assessment for the High-Throughput Transcriptomics (HTTr) Platform, in MCF-7 cells cultured in phenol red-free DMEM + 10% charcoal-stripped fetal bovine serum, Harrill Lab (AID 2283977; active means hit-call score of the fitted dose curve at least 0.9, where 1 is the maximum; inactive means score below 0.9). Summed up:
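MCF-7 cells in phenol red-free DMEM with 10% charcoal-stripped FBS exposed 12 hours to an eight-point dilution series. Viability assessed by high-content imaging of propidium iodide exclusion; bidirectional fit versus DMSO.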

A short description of assay [13]: CCTE_Harrill_HTTr_Viability_PRF_DMEM_24hr: (Pilot) CCTE's 24-hour Cell Viability Assessment for the High-Throughput Transcriptomics (HTTr) Platform, in MCF-7 cells cultured in phenol red-free DMEM + 10% charcoal-stripped fetal bovine serum, Harrill Lab (AID 2283980; active means hit-call score of the fitted dose curve at least 0.9, where 1 is the maximum; inactive means score below 0.9). Summed up: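 MCF-7 cells in phenol red-free DMEM with 10% charcoal-stripped FBS, eight-point dilution series, 24 h exposure. Membrane integrity by propidium iodide exclusion with high content imaging; bidirectional fit vs DMSO.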

Assay [14] is described as follows: CCTE_Harrill_HTTr_Apoptosis_DMEM_6hr: (Pilot) CCTE's 6-hour Apoptosis Assessment for the High-Throughput Transcriptomics (HTTr) Platform, in MCF-7 cells cultured in DMEM + 10% fetal bovine serum, Harrill Lab (AID 2283981; active means hit-call score of the fitted dose curve at least 0.9, where 1 is the maximum; inactive means score below 0.9). The method in brief: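 Caspase-3/7 activation read by high content imaging with CellEvent Caspase 3/7 Green in MCF-7 cells (DMEM + 10% FBS), 6 h after dosing; eight-point dilution series. Bidirectional fitting relative to DMSO baseline.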

Assay [15] can be described thus: CCTE_Harrill_HTTr_Apoptosis_DMEM_12hr: (Pilot) CCTE's 12-hour Apoptosis Assessment for the High-Throughput Transcriptomics (HTTr) Platform, in MCF-7 cells cultured in DMEM + 10% fetal bovine serum, Harrill Lab (AID 2283982; active means hit-call score of the fitted dose curve at least 0.9, where 1 is the maximum; inactive means score below 0.9). The method in brief:
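MCF-7 cells in DMEM + 10% FBS, exposed 12 h to an eight-point dilution series; caspase-3/7 activation imaged with CellEvent Green. Bidirectional fit versus DMSO.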

A short description of assay [16]: CCTE_Harrill_HTTr_Apoptosis_DMEM_24hr: (Pilot) CCTE's 24-hour Apoptosis Assessment for the High-Throughput Transcriptomics (HTTr) Platform, in MCF-7 cells cultured in DMEM + 10% fetal bovine serum, Harrill Lab (AID 2283983; active means hit-call score of the fitted dose curve at least 0.9, where 1 is the maximum; inactive means score below 0.9). The method in brief:
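MCF-7 cells in DMEM + 10% FBS, eight-point dilution series, 24 h exposure. Caspase-3/7 activation imaged by high-content imaging with CellEvent Caspase 3/7 Green. Bidirectional curve fitting against DMSO baseline.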

Assay [17] can be described thus: CCTE_Harrill_HTTr_Apoptosis_PRF_DMEM_6hr: (Pilot) CCTE's 6-hour Apoptosis Assessment for the High-Throughput Transcriptomics (HTTr) Platform, in MCF-7 cells cultured phenol red-free DMEM + 10% charcoal-stripped fetal bovine serum, Harrill Lab (AID 2283984; active means hit-call score of the fitted dose curve at least 0.9, where 1 is the maximum; inactive means score below 0.9). The method in brief: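 MCF-7 cells in phenol red-free DMEM + 10% charcoal-stripped FBS, eight-point dilution series, 6 h exposure. Caspase-3/7 activation imaged by high-content imaging with CellEvent Caspase 3/7 Green; bidirectional fit versus DMSO baseline.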

A short description of assay [18]: CCTE_Harrill_HTTr_Apoptosis_PRF_DMEM_12hr: (Pilot) CCTE's 12-hour Apoptosis Assessment for the High-Throughput Transcriptomics (HTTr) Platform, in MCF-7 cells cultured in phenol red-free DMEM + 10% charcoal-stripped fetal bovine serum, Harrill Lab (AID 2283985; active means hit-call score of the fitted dose curve at least 0.9, where 1 is the maximum; inactive means score below 0.9). Summed up:
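MCF-7 cells in phenol red-free DMEM with 10% charcoal-stripped FBS, eight-point dilution series, 12 h exposure. Caspase-3/7 activation imaged by high content imaging with CellEvent Green reagent; bidirectional fit vs DMSO.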

Assay [19] can be described thus: CCTE_Harrill_HTTr_Apoptosis_PRF_DMEM_24hr: (Pilot) CCTE's 24-hour Apoptosis Assessment for the High-Throughput Transcriptomics (HTTr) Platform, in MCF-7 cells cultured in phenol red-free DMEM + 10% charcoal-stripped fetal bovine serum, Harrill Lab (AID 2283986; active means hit-call score of the fitted dose curve at least 0.9, where 1 is the maximum; inactive means score below 0.9). The method in brief: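 MCF-7 cells in phenol red-free DMEM with 10% charcoal-stripped FBS, exposed 24 h across an eight-point dilution series. Caspase-3/7 activation imaged with CellEvent Green by high content imaging; bidirectional fitting against DMSO.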

Chain of Retinoic acid receptor RXR-alpha (Homo sapiens) (P19793 whole entry, looked up): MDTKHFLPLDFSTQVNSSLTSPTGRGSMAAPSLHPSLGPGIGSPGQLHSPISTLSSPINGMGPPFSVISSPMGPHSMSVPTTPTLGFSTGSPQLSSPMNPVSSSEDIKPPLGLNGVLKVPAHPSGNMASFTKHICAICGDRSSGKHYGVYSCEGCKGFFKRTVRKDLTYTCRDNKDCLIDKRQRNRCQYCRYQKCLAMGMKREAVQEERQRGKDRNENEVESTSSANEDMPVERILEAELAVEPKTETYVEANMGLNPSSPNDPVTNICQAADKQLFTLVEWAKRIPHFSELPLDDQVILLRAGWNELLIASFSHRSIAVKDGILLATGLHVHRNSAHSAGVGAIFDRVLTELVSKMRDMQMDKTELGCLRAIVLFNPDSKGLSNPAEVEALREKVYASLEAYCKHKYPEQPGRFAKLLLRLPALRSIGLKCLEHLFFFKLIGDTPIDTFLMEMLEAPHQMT

One may read the AC50 as the concentration giving half of the maximal activity seen. `CCCCCCCCn1sccc1=O`: the AC50 with DIO1 (gene 1733) is 54 µM (active). Besides, in assay [1], the molecule was classed as inactive.
`CCNS(=O)(=O)C(F)(F)C(F)(F)C(F)(F)C(F)(F)C(F)(F)C(F)(F)C(F)(F)C(F)(F)F`: the outcome in [2] and in [3] was inactive.
As for `CCC[CH2][Sn]([Cl])([CH2]CCC)[CH2]CCC`, the AC50 in assay [1] is 4.86 µM (active).
As for `COc1cc(C=O)cc2c1[C@H](COC(N)=O)[C@]1(OC(C)=O)ON2C[C@H]2[C@@H]1N2C(C)=O`, the result in assay [1] was inactive.
Turning to `CN(C)c1ccc(C(=O)c2ccc(N(C)C)cc2)cc1`, the outcome in assay [4] and in [5] was inactive.
On to `C[C@]12C=CC3=C4CCC(=O)C=C4CC[C@H]3[C@@H]1CC[C@@H]2O`, for which the values for the AC50 in assay [6] and in assay [3] were 0.00188 µM (active) and 0.00266 µM (active), respectively. Also, the result in assay [1] was inactive.
`CNC(=O)Oc1cccc2c1OC(C)(C)C2`: the call in assay [2] and in assay [7] was inactive.
Take `Oc1ccc2ccc3cccc4ccc1c2c34`: the AC50 in the assay with DIO1 (gene 1733) is 100 µM (active).
As for `O=C1CCCO1`, in [2], the call was inactive.
As to `C[N+](C)(C)CC1CO1` (centres undefined), the result in [6], in assay [7] and in assay [3] was inactive.
In the case of `O=C(Nc1ccccc1)c1ccccc1I`, the call in [2], in assay [6], in assay [7] and in assay [3] was inactive.
As for `[Cl-].[Cl-].[Hg+2]`, in assay [1], the AC50 was 36.7 µM (active).
In the case of `O=[N+]([O-])C(Br)(CO)CO`, in assay [2], the AC50 was 31.8 µM (active). For the same molecule, the molecule was called inactive in [6], in [7] and in assay [3].
Consider `CS(=O)(=O)NC(=O)c1cc(Oc2ccc(C(F)(F)F)cc2Cl)ccc1[N+](=O)[O-]`, for which the result in assay [8], in [9], in assay [10], in [11], in [12] and in assay [13] was inactive. In addition, the result in assay [14], in [15], in assay [16], in assay [17], in assay [18] and in assay [19] was inactive.
